Assay outcomes as filed in PubChem.
IkB sig inh: IkB Signaling; ABC-DLBCL IkBa-CBG/CBR dual luciferase ratio, 4 h; response scale: scaled: untreated 0%, proteasome inhibitor 100%; Potency, µM (top dose mostly 57.1 µM); hit rate 0.04% among 110,000; AID 445, 2006; active means well fitted curve in the direction sought with a large enough effect in the signal ratio, not every such curve was filed as active; inconclusive means small, poorly fitted or top-dose-only effect, or a change in a side signal; the % refers to the signal ratio;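 further: the direction sought is a rising ratio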
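In this assay, an IκBα–CBG68 fusion accumulates when IKK-driven degradation is blocked; native CBR normalizes for cell number. OCI-Ly3 cells were treated 4 h with compound and doxycycline, then green and red light read after Chroma-Glo addition.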
CRE-bla Fsk: Cell signaling CRE-BLA (Fsk stim) | CHO CRE-bla reporter (cAMP response element driving beta-lactamase), forskolin EC10, beta-lactamase ratio | Potency, µM (highest dose often 38.2 µM), most hits filed as activators | hit rate 2.5% among 71,000; active means well fitted activation curve with a large enough effect in the signal ratio, with a control signal flat, not every such curve was filed as active; inconclusive means small, poorly fitted or top-dose-only effect, or effect the other way, or a change in a side signal; the % refers to the signal ratio
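CRE-bla CHO reporter cells treated with compound titration plus EC10 NKH 477 (water-soluble forskolin), incubated 3 h at 37 °C; CCF4 loading 2 h at room temperature, 460/530 nm emission ratio read, AC50 values derived for positive or negative modulators.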
Peg3 imprint: qHTS Assay for Compounds that Induce Erasure of Genomic Imprints | mouse ES Peg3-LacZ reporter, beta-gal luminescence, 40 h | Potency, µM (series often up to 60.7 µM), most hits filed as activators | hit rate 0.02% among 110,000
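Each well holds 300 Peg3LacZ-Neo (maternal) female ES cells incubated 40 h at 37C, 5% CO2. LacZ is measured by BetaGlo luminescence, with AC50 and maximum efficacy derived from dose-response curves.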
ERK AVP inh: qHTS Assay for Inhibitors of the ERK Signaling Pathway using a Homogeneous Screening Assay | HEK293-V1b, vasopressin-stimulated pERK AlphaScreen | Potency, µM (titrated, usually from 57.5 µM), actives largely listed as inhibitors | hit rate 0.99% among 72,000 | AID 995, 2007; further: nearly all actives have a fitted effect of over 55% in size
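qHTS, compounds titrated on V1b-expressing HEK293 cells. Preincubation 30 min at 37C, vasopressin 25 nM for 5 min, lysis 10 min, bead incubation 5 hr at room temperature.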
Each line names hits and unclear results; the compound was inactive in the other large screens; ! = not confirmed by another sample. This is one part of a sample in which hits are shown more often than they occur. Unless noted, the call rests on the fitted dose curve; in most records, active means well fitted curve in the direction sought with a large enough effect; inconclusive means small, poorly fitted or top-dose-only effect, or another doubt; inactive means no such curve, though single readings can be large; an effect the other way counts as inactive or inconclusive.

CCOC(=O)c1c(NC(=O)COC)sc2c1CCCC2	CRE-bla Fsk inconclusive
COCCNc1cc(C)nc2c3c(C)cc(C)nc3nn12	CRE-bla Fsk 12.6µM
CCN(CC)c1nc2cc(OC)ccc2cc1C#N	CRE-bla Fsk 13µM
Cc1nn(-c2ccccc2)c2sc(-c3n[nH]c(=S)o3)cc12	IkB sig inh inconclusive, CRE-bla Fsk 5.01µM, ERK AVP inh inconclusive
Clc1ccc(-c2nc(NCCN3CCOCC3)c3ccccc3n2)cc1	ERK AVP inh inconclusive
N#Cc1c(N)nc(SC2CCCCC2=O)c(C#N)c1-c1ccco1 (stereo not drawn)	IkB sig inh inconclusive, CRE-bla Fsk 10µM, ERK AVP inh inconclusive
Cc1nn(CCc2nc(-c3ccco3)cs2)c2[nH]c(=O)cc(C(F)(F)F)c12	IkB sig inh inconclusive, CRE-bla Fsk 0.501µM
Cc1cc(OC2CCCCC2)nc(-c2ccccc2O)n1	CRE-bla Fsk 2.51µM
CCOC(=O)N1CCN(C(=O)c2ccc3nc4ccc(Cl)cc4c(=O)n3c2)CC1	CRE-bla Fsk 0.05µM
C=CC[C@@H]1C=C[C@@H](O/N=C\C[C@@H]2C=C[C@H](OC(C)=O)[C@H](COC(C)=O)O2)[C@@H](CO)O1	none (no result: IkB sig inh, CRE-bla Fsk, Peg3 imprint)
COc1cccc(OC)c1OCCCSc1nc(C)cc(=O)[nH]1	CRE-bla Fsk inconclusive, ERK AVP inh inconclusive
N#CC1=C(N)Oc2n[nH]c(-c3cccs3)c2C1c1ccoc1 (stereo not drawn)	ERK AVP inh inconclusive
CCOc1ccc2nc(SCC#N)c(C#N)cc2c1	CRE-bla Fsk 5.01µM (no result: Peg3 imprint)
CCC(C)Nc1nc2c(c(=O)[nH]c(=O)n2C)n1CCC(C)C (stereo not drawn)	CRE-bla Fsk 10µM
COC(=O)CSc1nc2c(c(-c3ccco3)c1C#N)CCCC2	none
FC(F)(F)c1ccccc1-c1nc(Nc2ccncc2)c2ccccc2n1	CRE-bla Fsk inconclusive (no result: Peg3 imprint)
CN(C)c1nc2c(c(=O)[nH]c(=O)n2C)n1Cc1ccc(F)cc1	CRE-bla Fsk inconclusive (no result: ERK AVP inh)
COc1ncc2nc(-c3cccs3)c(=O)n(-c3ccccc3)c2n1	CRE-bla Fsk 5µM (no result: Peg3 imprint)
N#CCSc1nc(Nc2ccc3c(c2)OCO3)c2ccccc2n1	IkB sig inh inconclusive, CRE-bla Fsk inconclusive, ERK AVP inh 31.6µM
CCn1cc(C(=O)NCc2cccs2)c(=O)c2cc(S(=O)(=O)N3CCOCC3)ccc21	CRE-bla Fsk 20µM
COCCn1c(=O)c(-c2ccc(Cl)cc2)nc2cnc(OC)nc21	CRE-bla Fsk inconclusive (no result: Peg3 imprint)
CC(=O)[C@@H]1[C@H]2[C@H](C(=O)[C@H]3OC[C@@H]2O3)[C@H]2C=Cc3ccccc3N21	ERK AVP inh inconclusive (no result: IkB sig inh, CRE-bla Fsk)
C[C@@H](c1ccccc1)N1C(=O)[C@H]2[C@H]3[C@H](O)[C@H](O)C/C(=N/OCc4ccccc4)[C@@H]3CC[C@@H]2C1=O	none (no result: IkB sig inh, CRE-bla Fsk, Peg3 imprint)
COC(=O)c1[nH]c2cc(C)ccc2c1NC(=O)CN1CCc2cc(OC)c(OC)cc2C1	IkB sig inh inconclusive, CRE-bla Fsk 2µM, ERK AVP inh inconclusive
N#C/C(=C(/N)Sc1ccc(N)cc1)c1ccccc1C(F)(F)F	ERK AVP inh 0.316µM (no result: IkB sig inh, CRE-bla Fsk)
COc1cccc(N2CCN(Cc3nc(N)nc(Nc4ccccc4)n3)CC2)c1	none
COc1ccc2c(c1)OC/C(=C/c1ccc(OC)c(OC)c1)C2=O	ERK AVP inh 16µM (no result: IkB sig inh, CRE-bla Fsk)
COc1ccc([C@@H]2CC(=O)c3c(O)cc(O[C@@H]4O[C@@H](CO[C@@H]5O[C@@H](C)[C@@H](O)[C@@H](O)[C@H]5O)[C@@H](O)[C@@H](O)[C@H]4O)cc3O2)cc1O	none (no result: Peg3 imprint, ERK AVP inh)
Cc1sc2ncnc(SCc3ccco3)c2c1C	IkB sig inh inconclusive
Oc1ccc(Nc2nc(-c3ccc(Cl)cc3)nc3ccccc23)cc1	IkB sig inh inconclusive (no result: CRE-bla Fsk, ERK AVP inh)
O=c1cc(-c2ccc(O)cc2)oc2cccc(O)c12	ERK AVP inh 3.98µM (no result: IkB sig inh, CRE-bla Fsk)
COc1cccc(-c2nn(C)c3sc(C(=O)NCc4ccco4)cc23)c1	IkB sig inh inconclusive, CRE-bla Fsk 12.6µM, Peg3 imprint inconclusive
C[C@@]12C[C@H](O)[C@@H]3[C@H](CCC4=CC(=O)CC[C@]43C)[C@H]1CC[C@@H]2c1csc(-c2ccccc2)n1	none (no result: Peg3 imprint)
Cc1nn(Cc2ccc(Cl)cc2)c(C)c1NC(=O)c1cc(-c2ccc3c(c2)OCO3)on1	CRE-bla Fsk inconclusive
Cc1ccc(Cl)cc1N1CCN(C(=O)c2ccc(NS(=O)(=O)c3c(C)noc3C)cc2)CC1	IkB sig inh inconclusive, CRE-bla Fsk 2.51µM
COc1cc2c(cc1OC)C(COc1ccc3c(C)cc(=O)oc3c1)N(C(=O)c1ccccc1C)CC2 (stereo not drawn)	none (no result: CRE-bla Fsk, ERK AVP inh)
c1ccc(Cn2c(-c3ccco3)nc3nc4ccccc4nc32)cc1	CRE-bla Fsk 12.6µM
CC[C@H]1C(c2cccc(Cl)c2)=NN(c2ccccc2)[C@@H]1CO	none (no result: IkB sig inh, CRE-bla Fsk, ERK AVP inh)
c1ccc(Nc2nc(-c3cccnc3)nc3ccccc23)cc1	CRE-bla Fsk 10µM
CCOC(=O)N1CCN(C(=O)c2ccc3nc4ccsc4c(=O)n3c2)CC1	CRE-bla Fsk 10µM
CC(C)COc1cc(=O)[nH]c(SCC(C)C)n1	CRE-bla Fsk 10µM
CCN1C(=O)[C@H]2[C@H]3[C@H](O)[C@H](O)C/C(=N/O[C@@H](C)c4cn([C@H](CO)Cc5ccccc5)nn4)[C@@H]3CC[C@@H]2C1=O	none (no result: IkB sig inh, CRE-bla Fsk, Peg3 imprint)
Oc1ccccc1C(Sc1nc2ccccc2s1)Sc1nc2ccccc2s1	none
NC(=O)c1ncn([C@@H]2O[C@@H](CO)[C@@H](O)[C@H]2O)n1	none (no result: Peg3 imprint, ERK AVP inh)
O=C(O)CN(CCN(CC(=O)O)CC(=O)O)CC(=O)O.[Cu]	CRE-bla Fsk inconclusive
COc1ccc(-c2cc(C(F)(F)F)n3nc(C)cc3n2)cc1	CRE-bla Fsk 10µM
c1cncc(-c2nc(NCCN3CCOCC3)c3ccccc3n2)c1	CRE-bla Fsk 10µM
CC(=O)c1cc(-c2nc3ccccc3n2C)n(C)c1	none
C=CCn1c(=O)c2c(C)c(C)sc2n2c(Nc3ccccc3)nnc12	CRE-bla Fsk 3.16µM
COc1ccc(-c2c3c(nc4sc(C(=O)Nc5cc(C)on5)c(N)c24)CCC3)cc1	CRE-bla Fsk inconclusive, ERK AVP inh 7.94µM
CCOC(=O)c1c(N)n(-c2ccc(CC)cc2)c2nc3ccccc3nc12	IkB sig inh inconclusive (no result: CRE-bla Fsk, ERK AVP inh)
CCn1cc(C(=O)NCc2cccnc2)c2cc(OC)c(OC)cc2c1=O	CRE-bla Fsk 5.01µM, ERK AVP inh inconclusive
CCn1c(=O)c(C(=O)Nc2cccnc2)c(O)c2ccccc21	IkB sig inh inconclusive
CCCn1c(C)nc2c(NCc3ccccc3)nc(C)nc21	CRE-bla Fsk 10µM, ERK AVP inh inconclusive (no result: IkB sig inh)
CC(C)CO/N=C1/C[C@@H](O)[C@@H](O)[C@@H]2[C@@H]3C(=O)N(C(C)(C)C)C(=O)[C@H]3CC[C@H]12	none (no result: IkB sig inh, CRE-bla Fsk, Peg3 imprint)
COc1ccc(C2=CC(c3c(C)nn(-c4ccccc4)c3Cl)n3nnnc3N2)cc1OC (stereo not drawn)	CRE-bla Fsk 2.5µM, ERK AVP inh inconclusive
COc1ccc(C(c2sc3nc(C)nn3c2O)N2CCC(O)CC2)cc1OC (stereo not drawn)	CRE-bla Fsk 3.2µM (no result: ERK AVP inh)
COCc1cc(=O)[nH]c(/N=C(\N)Nc2ccc(C)cc2)n1	CRE-bla Fsk 13µM
